Assay results: PubChem BioAssay AID1159580 (chemical genetic matrix, 2015)
About 2,000 (36%) of roughly 5,500 compounds were called active. Inconclusive results (about 18%) are left out. Cut-off read from the data, not from the text of the source: active = normalized growth mostly below about 0.91 (no sharp cut-off); inconclusive = no clear call, values can overlap the other calls; inactive = mostly above about 0.92. The list shows a part of the results.

Assay: chemical genetic growth profiling, strain panel (AID 1159580);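 note: tested at 20 µM; growth read once vehicle control cultures reached saturation at 30 °C; 1 = growth at the plate median or of vehicle wells; lower values mean less growth of the strain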
Settings: growth OD

Measured: normalized growth

C[N+](C)(C)CC(=O)[O-]
inactive: S. cerevisiae deletion strains, locus YJR075W, strain HOC1, hits give low values 0.977 | S. cerevisiae deletion strains, locus YKL009W, strain mrt4, hits give low values 0.972 | S. cerevisiae deletion strains, locus YKL068W, hits give low values 0.976 | S. cerevisiae deletion strains, locus YKL085W, strain MDH1 (second series), hits give low values 0.978 | S. cerevisiae deletion strains, locus YKL085W, strain MDH1, hits give low values 0.978 | S. cerevisiae deletion strains, locus YKL160W, strain elf1, hits give low values 0.995 | S. cerevisiae deletion strains, locus YKL190W, strain CNB1, hits give low values 0.976 | S. cerevisiae deletion strains, locus YKR001C, strain vps1, hits give low values 0.982 | S. cerevisiae deletion strains, locus YKR026C, strain gcn3, hits give low values 1.02 | S. cerevisiae deletion strains, locus YKR091W, strain srl3, hits give low values 0.976 | S. cerevisiae deletion strains, locus YLL001W, strain dnm1, hits give low values 0.949 | S. cerevisiae deletion strains, locus YLL026W, hits give low values 0.982 | S. cerevisiae deletion strains, locus YLL041C, strain sdh2, hits give low values 0.963 | S. cerevisiae deletion strains, locus YLR027C, strain aat2, hits give low values 0.989 | S. cerevisiae deletion strains, locus YLR039C, strain RIC1, hits give low values 0.952 | S. cerevisiae deletion strains, locus YLR058C, strain SHM2, hits give low values 1 | S. cerevisiae deletion strains, locus YLR102C, strain apc9, hits give low values 0.992 | S. cerevisiae deletion strains, locus YLR113W, strain HOG1, hits give low values 0.981 | S. cerevisiae deletion strains, locus YLR221C, strain rsa3, hits give low values 1 | S. cerevisiae deletion strains, locus YLR258W, strain gsy2, hits give low values 0.985 | S. cerevisiae deletion strains, locus YLR262C, strain YPT6 (second series), hits give low values 0.948 | S. cerevisiae deletion strains, locus YLR262C, strain YPT6, hits give low values 0.938 | S. cerevisiae deletion strains, locus YLR268W, strain sec22, hits give low values 0.96 | S. cerevisiae deletion strains, locus YLR320W, strain mms22, hits give low values 1.01 | S. cerevisiae deletion strains, locus YLR330W, strain CHS5, hits give low values 0.99 | S. cerevisiae deletion strains, locus YLR342W, strain FKS1 (second series), hits give low values 1.04 | S. cerevisiae deletion strains, locus YLR342W, strain FKS1, hits give low values 0.988 | S. cerevisiae deletion strains, locus YLR357W, strain rsc2, hits give low values 0.969 | S. cerevisiae deletion strains, locus YLR370C, strain arc18, hits give low values 0.985 | S. cerevisiae deletion strains, locus YLR371W, strain rom2, hits give low values 0.993 | S. cerevisiae deletion strains, locus YLR384C, strain iki3, hits give low values 0.967 | S. cerevisiae deletion strains, locus YLR418C, strain cdc73, hits give low values 0.99 | S. cerevisiae deletion strains, locus YML016C, strain PPZ1, hits give low values 1.01 | S. cerevisiae deletion strains, locus YML032C, strain rad52, hits give low values 0.97 | S. cerevisiae deletion strains, locus YML120C, strain ndi1, hits give low values 0.98 | S. cerevisiae deletion strains, locus YML124C, strain tub3, hits give low values 0.992 | S. cerevisiae deletion strains, locus YMR058W, strain fet3, hits give low values 0.987 | S. cerevisiae deletion strains, locus YMR078C, strain ctf18, hits give low values 0.981 | S. cerevisiae deletion strains, locus YMR125W, strain sto1, hits give low values 0.951 | S. cerevisiae deletion strains, locus YMR129W, hits give low values 0.975 | S. cerevisiae deletion strains, locus YMR205C, strain PFK2, hits give low values 0.986 | S. cerevisiae deletion strains, locus YMR223W, strain ubp8, hits give low values 1.03 | S. cerevisiae deletion strains, locus YMR231W, strain pep5, hits give low values 0.972 | S. cerevisiae deletion strains, locus YMR263W, strain SAP30, hits give low values 0.977 | S. cerevisiae deletion strains, locus YMR307W, strain GAS1, hits give low values 1.04 | S. cerevisiae deletion strains, locus YNL067W, strain RPL9B, hits give low values 0.982 | S. cerevisiae deletion strains, locus YNL071W, strain lat1, hits give low values 0.989 | S. cerevisiae deletion strains, locus YNL128W, strain TEP1, hits give low values 0.989 | S. cerevisiae deletion strains, locus YNL153C, strain GIM3, hits give low values 0.985 | S. cerevisiae deletion strains, locus YNL183C, strain NPR1, hits give low values 0.938 | S. cerevisiae deletion strains, locus YNL209W, strain ssb2, hits give low values 0.995 | S. cerevisiae deletion strains, locus YNL233W, strain BNI4, hits give low values 0.997 | S. cerevisiae deletion strains, locus YNL248C, strain rpa49, hits give low values 1.01 | S. cerevisiae deletion strains, locus YNL250W, strain rad50, hits give low values 0.991 | S. cerevisiae deletion strains, locus YNL271C, strain bni1, hits give low values 0.992 | S. cerevisiae deletion strains, locus YNL298W, strain CLA4, hits give low values 0.97 | S. cerevisiae deletion strains, locus YNL307C, strain MCK1, hits give low values 0.999 | S. cerevisiae deletion strains, locus YNL322C, strain KRE1 (second series), hits give low values 0.964 | S. cerevisiae deletion strains, locus YNL322C, strain KRE1, hits give low values 0.99 | S. cerevisiae deletion strains, locus YNR049C, strain mso1, hits give low values 0.974 | S. cerevisiae deletion strains, locus YNR052C, strain pop2, hits give low values 0.984 | S. cerevisiae deletion strains, locus YOL006C, strain TOP1, hits give low values 0.975 | S. cerevisiae deletion strains, locus YOL012C, strain htz1 0.729 | S. cerevisiae deletion strains, locus YOL147C, strain pex11, hits give low values 1 | S. cerevisiae deletion strains, locus YOR001W, strain rrp6, hits give low values 0.969 | S. cerevisiae deletion strains, locus YOR061W, strain CKA2, hits give low values 1 | S. cerevisiae deletion strains, locus YOR069W, strain VPS5, hits give low values 0.995 | S. cerevisiae deletion strains, locus YOR070C, strain gyp1, hits give low values 0.994 | S. cerevisiae deletion strains, locus YOR080W, strain dia2, hits give low values 0.951 | S. cerevisiae deletion strains, locus YOR083W, strain WHI5, hits give low values 0.971 | S. cerevisiae deletion strains, locus YOR106W, strain vam3, hits give low values 0.925 | S. cerevisiae deletion strains, locus YOR136W, strain idh2, hits give low values 0.985 | S. cerevisiae deletion strains, locus YOR144C, strain elg1, hits give low values 0.991 | S. cerevisiae deletion strains, locus YOR184W, strain ser1, hits give low values 0.989 | S. cerevisiae deletion strains, locus YOR231W, strain MKK1, hits give low values 0.986 | S. cerevisiae deletion strains, locus YOR265W, strain rbl2, hits give low values 0.985 | S. cerevisiae deletion strains, locus YOR270C, strain vph1, hits give low values 0.956 | S. cerevisiae deletion strains, locus YOR290C, strain snf2, hits give low values 1 | S. cerevisiae deletion strains, locus YOR316C, strain cot1, hits give low values 0.972 | S. cerevisiae deletion strains, locus YPL051W, strain arl3, hits give low values 0.99 | S. cerevisiae deletion strains, locus YPL055C, strain LGE1, hits give low values 0.944 | S. cerevisiae deletion strains, locus YPL078C, strain atp4, hits give low values 0.954 | S. cerevisiae deletion strains, locus YPL106C, strain sse1, hits give low values 0.982 | S. cerevisiae deletion strains, locus YPL240C, strain hsp82, hits give low values 0.976 | S. cerevisiae deletion strains, locus YPL241C, strain CIN2, hits give low values 0.999 | S. cerevisiae deletion strains, locus YPL256C, strain CLN2, hits give low values 1 | S. cerevisiae deletion strains, locus YPR119W, strain clb2, hits give low values 0.994 | S. cerevisiae deletion strains, locus YPR141C, strain kar3, hits give low values 0.979 | S. cerevisiae deletion strains, locus YPR163C, strain tif3, hits give low values 0.992 | S. cerevisiae deletion strains, locus YPR167C, strain met16, hits give low values 0.986 | S. cerevisiae deletion strains, strain wtn01, hits give low values 0.96 | S. cerevisiae strains, strain wild type, hits give low values 0.996
